# Screens as filed in PubChem BioAssay.
# MITF TRPM1 inh – inhibitors of MITF-dependent TRPM1 promoter reporter, primary screen, cell-based, SK-MEL-5, single point, luciferase. inhibition, % at 12.5 µM. 330,000 compounds, 0.83% hits. AID 488899, 2010. SK-MEL-5 TRPM1 promoter luciferase, 24 h;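 active means mean inhibition across replicates of 60% or more, whatever share of single replicates reaches that level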
# CF NFkB block – inhibitors of PAF-induced NF-kB signaling, primary screen, cell-based, GFP fluorescence, uHTS. KKLEB NF-kB-GFP reporter, GFP fluorescence overnight. inhibition, % at 5 µM. 360,000 compounds, 0.86% hits. AID 588850, 2011;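 active means at least 50% inhibition at 5 µM, scaled per plate between neutral and stimulator controls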;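 further: PAF is a Pseudomonas aeruginosa culture filtrate used as stimulus; plate controls were PAF-stimulated DMSO wells for no effect and unstimulated DMSO wells for full effect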
# Shn3 3UTR inh – reduction of Shn3 3'UTR firefly luciferase signal, primary screen, Schnurri-3 inhibitor project, cell-based, Clone20 osteoblasts, set 2; Clone20 osteoblast Shn3 3'UTR firefly luciferase, 24 h; inhibition, % at 12.5 µM; 360,000 compounds, 0.52% hits; AID 588674, 2011;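 active means mean inhibition of at least 75% with every replicate also reaching 75%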;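 further: 0% = median of neutral control wells and 100% = pilot-screen positive control compound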
# HIF-2a inh – HIF-2a reporter inhibitors, primary screen, luminescence, 786-0 RCC cells; 786-0 RCC cells HIF-2a reporter, luciferase luminescence, overnight; inhibition, % at 18.8 µM; 360,000 compounds, 0.72% hits; AID 624352, 2012;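 active means inhibition of the luminescence signal of 40% or more relative to plate controls, in a single-dose primary screen at 18.75 µM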
# KKLEB tox – cytotoxicity in KKLEB CF airway cells, primary screen, cytotoxicity control for CF NF-kB inhibitor project, cell-based, uHTS, fluorescence assay plates. KKLEB CF airway cells viability, ATPlite luminescence, overnight; stronger effect = lower value; cells stimulated with P. aeruginosa culture filtrate. activity change (cytotoxicity), % at 5 µM. 360,000 compounds, 0.36% hits. AID 602141, 2011;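 active means corrected activity change at or below -50% at 5 µM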
# Peg3 prom inh – Peg3 promoter-driven luciferase inhibitors, primary screen, cell-based, HeLa, luciferase luminescence; HeLa PEG-Prom luciferase reporter, overnight; inhibition, % at 20 µM; 360,000 compounds, 1.7% hits; AID 588405, 2011;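 active means inhibition of at least 50% at 20 µM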
# Active calls of the source: *; / = no result given. Compounds with a hit are over-represented: about 2.8% of the library has one in this group of screens.
SMILES,MITF TRPM1 inh,CF NFkB block,Shn3 3UTR inh,HIF-2a inh,KKLEB tox,Peg3 prom inh
Cc1cc(NC(=O)CSc2nnc(C(F)(F)F)n2C)no1,-9.7,-13.1,-12.0,1.2,-9.2,3.5
COC(=O)c1c(N2C(=O)CC(Sc3ncccc3C(=O)O)C2=O)sc(C)c1C (stereo not given),3.2,11.9,-15.9,-4.4,9.0,-12.2
Cc1n[nH]c(=O)c2c(NC(=O)CSc3nncs3)oc(C)c12,-7.7,-6.0,-15.4,5.1,0.8,8.5
COc1ccc(-c2cnc3c(NC=O)cc(-c4ccccc4)cn23)cc1OC,/,45.9,20.7,-22.4,-38.2,23.1
Nc1cc2c3ccccc3ccc2c2ccccc12,-2.2,87.6*,-108.0,-318.4,-78.0*,71.7*
CCCCCCc1cc2cc(C(=O)Nc3ccccc3)c(=O)oc2cc1O,71.7*,78.8*,-12.2,0.3,-83.0*,23.8
COc1cccc(/C=N/NC(=O)CNC(=O)/C=C\c2ccccc2)c1O,55.2,-0.3,89.8*,-5.8,-3.0,20.0
CCN1/C(=C/c2ccc3cc(C)ccc3[n+]2CC)Sc2cc(C)c(C)cc21,69.0*,-10.7,35.5,11.1,-13.9,52.2*
Cc1ccccc1-n1nc(C(=O)c2cccs2)cc(-c2nc3ccccc3[nH]2)c1=N,7.8,18.5,17.1,5.2,-21.1,25.6
CCN1CCN(CCNC(=O)c2ccc3nc(-c4cccc(C)c4)c(-c4cccc(C)c4)nc3c2)CC1,86.6*,12.4,5.2,1.8,3.6,91.3*
O=C(Nc1ccc(-c2nc3ccccc3o2)cc1)C1CCCO1 (stereo not given),-37.7,-11.9,-15.5,-181.1,-8.7,-141.6
Cn1cc(CN2CCCC(C(=O)Nc3cccc(-c4cc5ccccc5[nH]4)c3)C2)cn1 (stereo not given),-3.7,-7.4,4.7,1.5,-6.2,55.5*
COc1cccc(/C=C/C(=O)c2ccc3c(c2)OCO3)c1OC,/,5.5,-25.9,-198.1,-15.7,-219.3
COc1ccc(Oc2cn[nH]c2-c2ccc(O)cc2O)cc1,11.8,13.5,12.6,-6.9,-2.6,15.6
COc1cc(SC)ccc1C(=O)Nc1ccc(Br)cn1,56.8,-10.3,75.4,38.1,-84.8*,55.4*
NC(COCc1ccccc1)c1csc(Nc2ccc(C(F)(F)F)cn2)n1 (stereo not given),/,-5.2,25.3,9.3,7.0,101.7*
COc1cc2cc3c(N)c(C(=O)Nc4sc(C)c(C)c4C#N)sc3nc2cc1OC,1.6,89.4*,45.5,-5.5,-99.5*,25.2
Cc1cc(N)n(-c2ccc(Oc3ccccc3)c(S(=O)(=O)O)c2)n1,3.4,-40.8,3.7,5.8,7.6,-4.0
COc1ccc(CNC(=O)c2sc(=O)n(Cc3ccccc3OC)c2C)cc1,/,13.3,5.3,2.4,-5.0,17.6
COc1ccc(-n2nc3c(N4CCC(C(=O)NCc5ccco5)CC4)nnc(C)c3c2C)cc1,-0.3,21.5,11.1,9.4,-5.9,-14.6
Oc1ccc(C[C@H]2CNC(=S)N2C[C@H]2CCCN2C[C@H](Cc2ccccc2)N2C[C@H](Cc3ccc(O)cc3)N(CCc3ccccc3)C2=S)cc1,/,41.9,-9.5,-48.6,-6.4,75.8*
Cc1ccc(C(=O)NC(=C(Cl)Cl)S(=O)(=O)c2ccc(C)cc2)cc1,0.5,-16.1,-14.5,9.4,-6.6,18.1
CCN1C(=O)N(CC)C(O)(c2ccccc2)C1(O)c1ccccc1 (stereo not given),0.7,13.0,-15.0,7.7,-0.8,3.0
CSc1nc(N2CCN(Cc3ccc4c(c3)OCO4)CC2)c2ccccc2n1,11.3,-5.4,85.9*,2.7,4.1,9.1
CCNc1nc(NCC)n2c(SC(C(=O)Nc3cc(Cl)cc(Cl)c3)c3ccccc3)nnc2n1 (stereo not given),5.2,35.1,1.9,20.3,-29.7,76.5*
SMILES,MITF TRPM1 inh,CF NFkB block,Shn3 3UTR inh,HIF-2a inh,KKLEB tox,Peg3 prom inh
C[C@@H]1CC=C[C@H]2[C@H]1C(=O)N(Cc1ccccc1)[C@H]2c1ccoc1,-10.3,28.0,-5.4,18.9,-5.3,-47.9
O=C(CCN1C(=O)c2ccccc2C1=O)NCc1ccc(Cl)cc1,/,9.6,7.6,1.6,0.9,8.2
C[C@]12C=CC(=O)C=C1CC[C@@H]1[C@@H]2[C@@H](O)C[C@@]2(C)[C@H]1CC[C@]2(O)C(=O)COC(=O)CCC(=O)O,-5.1,55.6*,2.6,31.8,16.0,12.0
C=CCNC1=C(Cl)C(=O)c2ccccc2C1=O,63.3*,17.2,5.4,-10.5,-7.6,-1.1
Cc1ccc(-c2c3c(nc4sc(C(N)=O)c(N)c24)CCC3)cc1,4.1,13.5,8.1,29.4,0.6,-143.9
O=C(NCCCN1CCOCC1)c1cc(-c2cccs2)on1,29.3,-70.3,4.2,-167.1,3.3,-51.4
Cc1ccc(N=Nc2ccc(O)c3ncccc23)cc1,86.7*,16.5,90.5*,6.5,-8.6,28.4
CCOC(=O)c1cn(CC(=O)Nc2cccc(Cl)c2C)nn1,8.5,11.3,95.4*,0.9,-11.0,11.8
CCN(Cc1ccccc1)S(=O)(=O)c1ccc(C(=O)N(CCCN(C)C)c2nc3c(C)c(C)ccc3s2)cc1,-4.4,30.0,-10.9,-2.3,-23.9,92.9*
C/C(=N\NC(=O)c1ccc(Cl)c(Cl)c1)c1ccccn1,65.5*,46.5,90.6*,-177.9,-5.0,-18.8
COc1cccc(/C=C2/Sc3ccc(C(=O)NCCN4CCCC4)cc3NC2=O)c1,85.0*,7.7,12.8,11.6,-5.5,90.7*
COc1ccc(Nc2cccccc2=O)cc1,-55.3,16.7,-11.4,-79.2,10.5,-123.2
NC(=S)N/N=C/c1ncc(C(F)(F)F)cc1Cl,52.0,10.4,91.0*,8.5,-0.3,42.5
COc1cc(CNC(=O)Nc2nc(C(N)Cc3ccc(C(F)(F)F)cc3)cs2)cc(OC)c1OC (stereo not given),/,11.3,-11.5,14.8,-3.6,97.8*
COc1cc(C(=O)Oc2c(CN3CCOCC3)cc(Cl)c3cccnc23)cc(OC)c1OC,68.9*,27.4,79.3,15.3,-16.1,33.0
CC1CCN(CCCNC(=O)C2CC(=O)N(CCc3ccccc3)C2)CC1 (stereo not given),5.1,-3.4,-4.9,4.7,2.7,5.7
COc1ccc(-n2nc(C(=O)c3cccs3)cc(-c3nc4ccccc4[nH]3)c2=N)cc1,58.9,-59.1,-136.7,16.2,-13.1,87.4*
Cc1ccccc1C(=O)Nc1c(C(=O)N(CCN(C)C)Cc2ccco2)oc2ccccc12,-10.4,1.6,-11.3,11.9,2.6,14.6
CCOc1cc(C)c(S(=O)(=O)Nc2ccc3cn[nH]c3c2)cc1C,41.4,1.7,87.1*,9.7,0.0,30.1
COc1ccnc(Oc2ccccc2)c1C(=O)N/C=N/OCc1ccc(F)cc1Cl,-4.7,39.5,18.5,-12.2,-25.8,56.9*
Cc1c(NC(=O)COC(=O)c2cccc(F)c2)c(=O)n(-c2ccccc2)n1C,/,0.3,-14.1,8.2,-1.9,-1.5
